Screen size: about 5,500 compounds; about 2,000 (36%) were called active. Roughly 18% stayed inconclusive and do not appear here. Rule as the data show it: active = normalized growth mostly below about 0.91 (no sharp cut-off); inconclusive = no clear call, values can overlap the other calls; inactive = mostly above about 0.92. This is one part of the list.
Assay: chemical genetic growth profiling, strain panel (AID 1159580);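 also: tested at 20 µM; growth read once vehicle control cultures reached saturation at 30 °C; 1 = growth at the plate median or of vehicle wells; lower values mean less growth of the strain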
Settings: S. cerevisiae deletion strains, growth OD

Measured: normalized growth

CNC(=O)[C@H]1O[C@@H](n2cnc3c(N)ncnc32)C(O)[C@H]1O (stereo partly drawn)
inactive: locus YAL013W, strain DEP1, hits give low values 0.987 | locus YAL040C, strain CLN3, hits give low values 0.989 | locus YDR363W, strain ESC2, hits give low values 1.07 | locus YER002W, strain NOP16, hits give low values 0.973 | locus YGR078C, strain PAC10, hits give low values 1 | locus YMR263W, strain SAP30, hits give low values 0.985 | locus YNL128W, strain TEP1, hits give low values 0.983 | locus YNL175C, strain NOP13, hits give low values 0.984 | locus YNL197C, strain WHI3, hits give low values 0.997 | locus YNL224C, strain SQS1, hits give low values 0.996 | locus YNL322C, strain KRE1, hits give low values 1.02 | locus YOR083W, strain WHI5 (second series), hits give low values 1.02 | locus YPL241C, strain CIN2, hits give low values 0.976

Source: PubChem BioAssay AID1159580 (chemical genetic matrix, 2015)
